Shown are actives, neighbours in structure and some others; about 3.4% of the full set was active somewhere.
AI-2 QS mod – modulates the Vibrio harveyi AI-2 quorum sensing system; Vibrio harveyi JMH597 AI-2 luminescence/OD600 ratio, 9 h; hits give low values; strain lacks LuxN and CqsS sensors; 0 = neutral-control median; activity change, % at 7.5 µM; actives 0.4% (n = 300,000); in the data active = activity change below about -75%, passing the limit was not always enough;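 note: luminescence divided by OD600 gain over 9 h not by final OD600 alone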
HSP90 refold inh – HSP90 refolding inhibition in rabbit reticulocyte lysate | luciferase refolding luminescence, 3 h | inhibition, % at 5.6 µM | actives 0.91% (n = 290,000);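 active = inhibition above the screen-wide mean plus 3 SD, computed separately per campaign, cut at about 16% in these data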;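 note: inhibitors lower the luminescence because luciferase stays unfolded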
PG9 binder – binds the HIV-1 gp120 antibody PG9 | TR-FRET gp120-PG9 antibody binding | inhibition, % at 6.7 µM | actives 0.43% (n = 360,000); in the data active = inhibition above about 8.5%
HSF1 inhib – HSF1 inhibition | NIH3T3-HGL HSE-luciferase, MG132-induced, luminescence 8 h; hits give low values | activity change, negative = inhibition, % at 7.5 µM (by protocol) | actives 0.77% (n = 300,000) | AID 2098;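 active = more than half of replicate wells show activity change below -50%, luminescence cut by over half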;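 note: luciferase reports HSF-1 transcriptional activity via heat shock element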
GAA850 FXN act – frataxin GAA850 promoter activation | HEK293 lucGAA850 FXN promoter luciferase reporter, 24 h; percent of 10 µM SAHA response | activation, % at 6 µM | actives 0.56% (n = 360,000);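 active = activation above the average of all compounds screened plus 3 SD, cutoff fixed separately per campaign, cut at about 7.5% in these data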
SMARCA2 act – increases SMARCA2 function in MMTV reporter cells; actives 1% (n = 370,000); activation, % at 9.1 µM; MG213 cells, MMTV-luciferase reporter, dexamethasone, overnight; in the data active = activation above about 7.8%
SMARCA2 act conf – SMARCA2 activation, confirmation screen | shares compounds with SMARCA2 act | MG213 cells, MMTV-luciferase with dexamethasone, luminescence, overnight; MG213 cells expressing E1A, Rb sequestered; DMSO wells 0%, reference activator 100% | activation, % at 9.1 µM | actives 30% (n = 3,500);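 active = activation above its plate's cutoff, the mean activation of tested wells plus 3 SD, cut at about 7.9% in these data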
VP16 Luc act – counter-screen for SMARCA2 activators: GAL4-VP16 luciferase reporter activation. activation, % at 9.1 µM. actives 41% (n = 3,500). shares compounds with SMARCA2 act. HEK293 GAL4-VP16 pG5luc reporter, luciferase luminescence; scaled: DMSO wells 0%, SAHA wells 100%. AID 686939;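 active = activation above the solvent-only control well mean plus 3 SD, averaged across control plates, cut at about 5.2% in these data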
Each line names hits and unclear results; the compound was inactive in the other large screens (follow-up assays come after a bar, where shown).

CCC(=O)N1CCc2cc(Br)c(S(=O)(=O)NC3CCN(Cc4ccccc4)CC3)cc21	none (no result: AI-2 QS mod, HSP90 refold inh, PG9 binder, HSF1 inhib, GAA850 FXN act)
Cc1ccc(OCCCCCCN2CCNCC2)c(Br)c1	SMARCA2 act 11.1 (no result: HSP90 refold inh) | SMARCA2 act conf inactive | VP16 Luc act 9.7
COc1cccc(N2CCN(C(=O)CCCCCn3c(=S)[nH]c4cc5c(cc4c3=O)OCO5)CC2)c1	none
CCc1nn(CC(=O)N2CCN(c3ccc(OC)cc3)CC2)c(=O)c2cc3occc3n12	SMARCA2 act 8.4 | SMARCA2 act conf inactive | VP16 Luc act inactive
O=C(COC(=O)c1ccccc1C(=O)c1ccc(Cl)c([N+](=O)[O-])c1)NC1CCCCCC1	SMARCA2 act 9.4 | SMARCA2 act conf inactive | VP16 Luc act inactive
O=S(=O)(c1ccccc1F)n1c(CN2CCOCC2)nc2ccccc21	none (no result: AI-2 QS mod, HSP90 refold inh, PG9 binder, HSF1 inhib, GAA850 FXN act)
C/C(CC(=O)Nc1ccc2c(c1)OCCO2)=N\NC(=O)c1ccccn1	SMARCA2 act 9.5 | SMARCA2 act conf inactive | VP16 Luc act inactive
O=C(NCCc1c[nH]c2ccccc12)OCc1cn(-c2ccc(Cl)cc2)nn1	none (no result: AI-2 QS mod, HSP90 refold inh, PG9 binder, HSF1 inhib, GAA850 FXN act)
CCC1(CC)Cc2ccccc2-c2nc(NN)[nH]c(=O)c21	none
C=CCC(NCc1ccco1)c1ccc(OC)c(OC)c1 (configuration not stated)	SMARCA2 act 9.9 | SMARCA2 act conf inactive | VP16 Luc act inactive
CCN1CCc2c(OCC(=O)N3CCC(C)CC3)cccc2C1=O	SMARCA2 act 8.4 | SMARCA2 act conf inactive | VP16 Luc act inactive
CC(=O)Nc1ccc(Oc2nc(-c3cccnc3)nc3sc4c(c23)CCCC4)cc1	none (no result: HSP90 refold inh, PG9 binder, SMARCA2 act)
CCCn1c(C)cc(C(=O)Cn2nnc3ccccc3c2=O)c1C	SMARCA2 act 9.1 | SMARCA2 act conf 10 | VP16 Luc act 7.3
COc1nc(C)ccc1-c1noc(-c2cccnc2)n1	SMARCA2 act 11 | SMARCA2 act conf inactive | VP16 Luc act 7.1
c1coc(-c2nc3c4ccccc4ccn3c2Cc2ccsc2)c1	SMARCA2 act 20 (no result: AI-2 QS mod, HSP90 refold inh, HSF1 inhib, GAA850 FXN act) | SMARCA2 act conf 16 | VP16 Luc act inactive
C[C@H]1C2CC(OC(=O)Nc3ccc(C#N)cc3)C(C2)[C@H]2CCCCN21 (some centres not stated)	none (no result: AI-2 QS mod, HSP90 refold inh, PG9 binder, HSF1 inhib, GAA850 FXN act)
O=S1(=O)CC2c3ccccc3CCN2CN1Cc1ccc(F)cc1 (configuration not stated)	none (no result: AI-2 QS mod, HSP90 refold inh, PG9 binder, HSF1 inhib, GAA850 FXN act)
COC(=O)C1=C(C)N(C)C(=NCc2ccc3c(c2)OCO3)NC1c1cccc(Cl)c1 (configuration not stated)	none (no result: AI-2 QS mod, HSP90 refold inh, HSF1 inhib, GAA850 FXN act)
CCOC(=O)C1=C(C)OC(N)=C(C#N)C1c1c(C)nn(-c2ccc(C)cc2)c1Cl (configuration not stated)	none (no result: PG9 binder, GAA850 FXN act, SMARCA2 act)
Cn1cc(-c2coc3c(C(=O)NCc4cccc(Cl)c4)cccc23)cn1	none (no result: AI-2 QS mod, HSP90 refold inh, HSF1 inhib)
COC(=O)C1=C(C)OC(N)=C(C#N)C1c1c(C)nn(-c2ccccc2)c1Cl (configuration not stated)	SMARCA2 act 11 | SMARCA2 act conf inactive | VP16 Luc act inactive
COc1ccc(C(C#N)N2N=C(c3ccccc3)CC2c2ccccc2)cc1OC (configuration not stated)	SMARCA2 act 13.4 | SMARCA2 act conf inactive | VP16 Luc act inactive
CCOc1ccc(N=C(C)C2=C(O)c3ccccc3C2=O)cc1	SMARCA2 act 19 | SMARCA2 act conf 8.5 | VP16 Luc act 12
O=C(O)Cn1c(SCc2ccccc2)nc2ccccc21	none
CCc1nnc(NC(=O)C2CCCN2C(=O)Nc2ccccc2OC)s1 (configuration not stated)	SMARCA2 act 8.8 | SMARCA2 act conf inactive | VP16 Luc act inactive
Cc1ccc(CN2CC=CS2(=O)=O)cc1	none (no result: AI-2 QS mod, HSP90 refold inh, HSF1 inhib, GAA850 FXN act)
Nc1[nH]c(C(=O)c2ccc(Br)cc2)c(-c2ccc(Cl)cc2)c1C(=O)NCCc1c[nH]c2ccccc12	none (no result: AI-2 QS mod, HSP90 refold inh, HSF1 inhib, GAA850 FXN act)
CCCCOc1ccc(C(=O)NCCc2ccccc2)cc1	SMARCA2 act 8.4 | SMARCA2 act conf inactive | VP16 Luc act 12.6
Cn1cc(S(=O)(=O)Cc2ccc(F)cc2)c2ccccc21	SMARCA2 act 8.2 | SMARCA2 act conf inactive | VP16 Luc act inactive
CN(C(=O)c1ccc2c(c1)SC1=NS(=O)(=O)CCN12)C(c1ccccc1)c1ccccc1	SMARCA2 act 10 | SMARCA2 act conf 14 | VP16 Luc act inactive
CC(C)(C)c1ccc(S(=O)(=O)N2CCCC(C(=O)NCc3cccs3)C2)cc1 (configuration not stated)	none (no result: AI-2 QS mod, HSP90 refold inh, PG9 binder, HSF1 inhib, GAA850 FXN act)
CC(=O)NCCc1ccc(C(=O)COC(=O)c2cccn2C)cc1	SMARCA2 act 9.2 (no result: AI-2 QS mod, HSP90 refold inh, HSF1 inhib) | SMARCA2 act conf inactive | VP16 Luc act inactive
COC(=O)c1cc(Cl)c(NC(=O)c2ccc(C(C)(C)C)cc2)cc1OC	none
O=C(CC1CC2CCC1C2)NC1CCCCCCC1 (configuration not stated)	SMARCA2 act 9.5 | SMARCA2 act conf inactive | VP16 Luc act inactive
CN(C)CCN(C(=O)c1ccco1)c1nc2cc3c(cc2s1)OCCO3	SMARCA2 act 9.7 | SMARCA2 act conf inactive | VP16 Luc act inactive
CCC(=O)c1cn(CC(=O)O)c2ccccc12	none
CCC1(C)Cc2c(sc3nc(SC)nc(NCCN(C)C)c23)CO1 (configuration not stated)	none
Cc1cccn2c(=O)c(/C=C(\C#N)C(=O)NCc3ccco3)c(N3CCOCC3)nc12	SMARCA2 act 11 | SMARCA2 act conf inactive | VP16 Luc act inactive
COc1ccc(Oc2cc(Cl)nc(N)n2)cc1	none
COCCCNC(=O)CSc1nnc(-c2ccncc2)n1-c1ccc(OC)cc1	none (no result: AI-2 QS mod, HSP90 refold inh, PG9 binder, HSF1 inhib, GAA850 FXN act)
CCS(=O)(=O)Nc1ccc2c(c1)C(=O)N(C)[C@@H]1CC[C@H](CC(=O)N[C@@H]3CCN(Cc4ccccc4)C3)O[C@H]1CO2	none (no result: AI-2 QS mod, HSP90 refold inh, PG9 binder, HSF1 inhib, GAA850 FXN act)
COc1ccc(C[C@H](C)NC[C@@H](O)c2ccc(O)c(NC=O)c2)cc1	SMARCA2 act 14 (no result: HSP90 refold inh) | SMARCA2 act conf 12 | VP16 Luc act 15
O=C(COC(=O)c1ccccc1)NC1CCCC1	SMARCA2 act 10 | SMARCA2 act conf inactive | VP16 Luc act inactive
CCCS(=O)(=O)NC(=O)C1(C)CCN(C(=O)c2ccc(OC)cc2OC)C1 (configuration not stated)	none (no result: AI-2 QS mod, HSP90 refold inh, HSF1 inhib)
O=C(NCCc1ccccc1)c1ccc(Cl)c([N+](=O)[O-])c1	SMARCA2 act 9.9 | SMARCA2 act conf inactive | VP16 Luc act 8.6
